Calls of active or inactive are those of the source.
Experiments:
[1] = A549 cell viability effects, profiling panel, calcein-AM fluorescence, 48 h, basal (AID 1162); settings: higher = more signal; also: test concentration not given here
[2] = adipocyte viability effects, profiling panel, cell-based, 3T3-L1 adipocytes, calcein-AM fluorescence, 48 h, basal (AID 1163); settings: 3T3-L1 adipocytes viability, higher = more signal; also: test concentration not given here
[3] = HepG2 cell viability effects, profiling panel, calcein-AM fluorescence, 48 h, basal (AID 1164); settings: higher = more signal; also: test concentration not given here
[4] = MM1S cell viability effects, profiling panel, calcein-AM fluorescence, 48 h, basal (AID 1165); settings: higher = more signal;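 also: viability of MM1S multiple myeloma cells under basal unstimulated conditions; test concentration not given here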
[5] = basal RPMI8226 viability, no added stimulus, profiling panel, cell-based, calcein-AM fluorescence, 48 h, PK04 Diversity Set (AID 1166); settings: RPMI8226 myeloma viability, higher = more signal;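 also: cells grown under basal conditions without added stimulus; test concentration not given here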
[6] = basal HepG2 mitochondrial membrane potential changes, profiling panel, cell-based, JC-1 fluorescence, 24 h, 100 nL compound (AID 1167); settings: higher = more signal; also: test concentration not given here
[7] = basal 3T3-L1 adipocyte mitochondrial potential changes, profiling panel, cell-based, JC-1 fluorescence, 3T3-L1 adipocytes, 24 h, 100 nL compound (AID 1168); settings: JC-1 mitochondrial fluorescence, higher = more signal, called active from +8 up or from −8 down; also: test concentration not given here
[8] = basal RPMI8226 mitochondrial membrane potential changes, profiling panel, cell-based, JC-1 fluorescence, 24 h, 100 nL compound (AID 1169); settings: RPMI8226 myeloma, JC-1 mitochondrial potential fluorescence, higher = more signal; also: test concentration not given here
[9] = basal MM1S mitochondrial membrane potential changes, profiling panel, cell-based, JC-1 fluorescence, 24 h, 100 nL compound (AID 1170); settings: higher = more signal; also: test concentration not given here
[10] = A549 lung cancer cell viability effects, profiling panel, resazurin fluorescence, 24 h, PK04 Diversity Set (AID 1171); settings: higher = more signal, called active from +8 up or from −8 down; also: test concentration not given here
[11] = HepG2 liver cancer cell viability effects, profiling panel, resazurin fluorescence, 24 h, PK04 Diversity Set (AID 1172); settings: higher = more signal; also: test concentration not given here
[12] = basal S. cerevisiae growth modulation, no modifier, primary screen, OD600, strain BY4716, 24 h, basal condition (AID 1173); settings: OD600, 24 h, higher = more signal, called active from +8 up or from −8 down
[13] = MM1S myeloma cell viability, profiling panel, resazurin fluorescence, basal, 24 h, PK04 Diversity Set (AID 1174); settings: higher = more signal, called active from +8 up or from −8 down;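 also: MM1S multiple myeloma cell line; test concentration not given here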
[14] = biological target: Dihydroorotate dehydrogenase (quinone), mitochondrial (Plasmodium falciparum (isolate 3D7)) (UniProt Q08210); assay: PfDHODH enzyme inhibitors, primary screen, biochemical, C-terminal His tag, absorbance 600 nm (AID 1175); settings: DCIP absorbance 600 nm, higher = more signal, called active from +8 up or from −8 down;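 also: recombinant parasite enzyme with a five histidine tag at its C terminus; test concentration not given here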
Chain of Dihydroorotate dehydrogenase (quinone), mitochondrial (Plasmodium falciparum (isolate 3D7)) (Q08210 whole entry, looked up): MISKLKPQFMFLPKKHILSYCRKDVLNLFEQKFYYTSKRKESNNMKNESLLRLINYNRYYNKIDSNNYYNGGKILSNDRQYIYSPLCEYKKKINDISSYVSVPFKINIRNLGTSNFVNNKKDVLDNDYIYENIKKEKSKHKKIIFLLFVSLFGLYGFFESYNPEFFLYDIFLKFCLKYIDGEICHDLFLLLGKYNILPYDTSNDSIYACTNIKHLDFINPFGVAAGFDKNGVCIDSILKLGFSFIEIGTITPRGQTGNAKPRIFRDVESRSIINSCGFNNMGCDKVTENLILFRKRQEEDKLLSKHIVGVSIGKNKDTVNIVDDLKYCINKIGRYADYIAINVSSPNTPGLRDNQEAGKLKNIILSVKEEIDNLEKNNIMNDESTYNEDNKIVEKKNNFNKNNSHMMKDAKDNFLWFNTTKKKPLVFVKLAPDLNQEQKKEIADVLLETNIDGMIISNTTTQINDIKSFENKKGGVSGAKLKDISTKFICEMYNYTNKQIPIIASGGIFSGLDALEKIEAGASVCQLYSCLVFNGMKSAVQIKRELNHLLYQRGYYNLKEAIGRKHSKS

[15] = S. cerevisiae RM11-1a growth modifiers, primary screen, strain RM11-1a, OD600, basal, 24 h (AID 1177); settings: OD600, 24 h, higher = more signal, called active from +8 up or from −8 down;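 also: cultures grown under basal conditions with no added stressor; test concentration not given here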
[16] = E. coli acrAB mutant growth effects, primary screen, E. coli filamentation inducers, strain DRC39, OD650, 24 h (AID 1178); settings: higher = more signal, called active from +8 up or from −8 down;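 also: growth measured as culture turbidity by optical density at 650 nm; test concentration not given here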
[17] = E. coli acrAB mutant growth effects, primary screen, E. coli filamentation inducers, strain DRC39, OD650, 48 h (AID 1179);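 also: screen aims at cell division blockers that make cells filament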; settings: E. coli DRC39 delta-acrAB growth, higher = more signal, called active from +8 up or from −8 down
[18] = RPMI8226 myeloma cell viability, profiling panel, resazurin fluorescence, basal, 24 h, PK04 Diversity Set (AID 1180); settings: higher = more signal;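 also: RPMI8826 multiple myeloma cell line at 5000 cells per well; test concentration not given here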
[19] = biological target: E3 ubiquitin-protein ligase XIAP (Homo sapiens) (UniProt P98170); assay: XIAP binders, primary screen, biophysical, small-molecule microarray, fluorescence 635 nm (AID 1181); settings: small-molecule microarray binding, higher = more signal;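 also: score merges 667 nm emission and signal to noise over triplicate slides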
Chain of E3 ubiquitin-protein ligase XIAP (Homo sapiens) (P98170 whole entry, looked up): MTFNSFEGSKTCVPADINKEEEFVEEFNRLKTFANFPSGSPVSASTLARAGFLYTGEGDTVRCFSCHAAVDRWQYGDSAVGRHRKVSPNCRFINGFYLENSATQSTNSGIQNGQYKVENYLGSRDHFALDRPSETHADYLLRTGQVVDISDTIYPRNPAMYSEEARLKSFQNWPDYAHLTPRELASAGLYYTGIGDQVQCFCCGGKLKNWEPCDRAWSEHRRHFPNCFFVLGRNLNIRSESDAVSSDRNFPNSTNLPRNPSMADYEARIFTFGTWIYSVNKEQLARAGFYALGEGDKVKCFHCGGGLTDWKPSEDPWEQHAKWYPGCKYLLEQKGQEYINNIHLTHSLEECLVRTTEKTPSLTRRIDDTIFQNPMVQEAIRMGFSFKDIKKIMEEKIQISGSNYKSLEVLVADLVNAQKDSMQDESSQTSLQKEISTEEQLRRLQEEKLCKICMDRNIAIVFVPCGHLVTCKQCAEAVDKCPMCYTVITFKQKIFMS

## COc1ccc(-c2ccccc2[C@@H]2N[C@H](C(=O)O)CC[C@H]2C)cc1
[1]
  z-score: 0.212
[2]
  z-score: 1.63
[3]
  z-score: -0.428
[4]
  z-score: 1.09
[5]
  z-score: -0.372
[6]
  z-score: 0.924
[7]
  z-score: 0.366 (inactive)
[8]
  z-score: 0.1
[9]
  z-score: 0.614
[10]
  z-score: 0.597 (inactive)
[11]
  z-score: 0.0637
[12]
  z-score: -0.611 (inactive)
[13]
  z-score: 1.37 (inactive)
[14]
  composite z-score: 0.577 (inactive)
[15]
  z-score: 0.649 (inactive)
[16]
  z-score: -0.892 (inactive)
[17]
  z-score: 0.0279 (inactive)
[18]
  z-score: 1.61
[19]
  composite z-score: -0.113

## C[C@]1(C(=O)NCc2ccccc2)c2ccccc2C(=O)N(Cc2cc(C(F)(F)F)cc(C(F)(F)F)c2)[C@H]1c1ccc(CO)cc1
[1]
  z-score: 0.0361
[2]
  z-score: 1.95
[3]
  z-score: 0.292
[4]
  z-score: -0.951
[5]
  z-score: -1.46
[6]
  z-score: 1.07
[7]
  z-score: -0.122 (inactive)
[8]
  z-score: -0.155
[9]
  z-score: -0.177
[10]
  z-score: 0.805 (inactive)
[11]
  z-score: -0.331
[12]
  z-score: -1.35 (inactive)
[13]
  z-score: 0.865 (inactive)
[14]
  composite z-score: -1.4 (inactive)
[15]
  z-score: -2.4 (inactive)
[16]
  z-score: 1.04 (inactive)
[17]
  z-score: 0.528 (inactive)
[18]
  z-score: 1.12
[19]
  composite z-score: -0.177

## CO[C@@H]1COC(=O)[C@H](C)NC(=O)CC=C[C@@H](C)[C@H](NS(=O)(=O)c2ccc(C)cc2)COC(=O)CC=C[C@@H]1C
[1]
  z-score: 0.286
[2]
  z-score: 0.624
[3]
  z-score: 0.129
[4]
  z-score: 0.287
[5]
  z-score: -0.0803
[6]
  z-score: 0.596
[7]
  z-score: 0.523 (inactive)
[8]
  z-score: -0.296
[9]
  z-score: 0.203
[10]
  z-score: 0.589 (inactive)
[11]
  z-score: 0.825
[12]
  z-score: -0.364 (inactive)
[13]
  z-score: 0.507 (inactive)
[14]
  composite z-score: 0.605 (inactive)
[15]
  z-score: 0.655 (inactive)
[16]
  z-score: 0.798 (inactive)
[17]
  z-score: 0.547 (inactive)
[18]
  z-score: 0.271
[19]
  composite z-score: -0.0835

## O=C1O[C@@H](c2ccccc2)[C@@H](c2ccccc2)N2[C@@H](c3ccc(O)cc3)[C@]3(C(=O)Nc4ccc(C#CC5(O)CCCCCC5)cc43)[C@@H](C(=O)Nc3nc4ccccc4s3)[C@H]12
[1]
  z-score: 1.46
[2]
  z-score: 2.07
[3]
  z-score: 0.417
[4]
  z-score: -1.55
[5]
  z-score: -1.97
[6]
  z-score: -2.15
[7]
  z-score: -0.444 (inactive)
[8]
  z-score: -0.567
[9]
  z-score: 0.159
[10]
  z-score: 1.2 (inactive)
[11]
  z-score: 0.527
[12]
  z-score: -0.657 (inactive)
[13]
  z-score: 1.19 (inactive)
[14]
  composite z-score: -0.067 (inactive)
[15]
  z-score: 0.74 (inactive)
[16]
  z-score: 0.597 (inactive)
[17]
  z-score: 0.946 (inactive)
[18]
  z-score: 0.88
[19]
  composite z-score: -0.184

## C=CCNC(=O)[C@@H]1[C@H]2C(=O)O[C@H](c3ccccc3)[C@H](c3ccccc3)N2[C@H](c2ccc(OCCO)cc2)[C@@]12C(=O)N(C(=O)OCCOC)c1ccc(C#CC3(O)CCCCCC3)cc12
[1]
  z-score: 0.0803
[2]
  z-score: 3.14
[3]
  z-score: -1.53
[4]
  z-score: -1.07
[5]
  z-score: -1.16
[6]
  z-score: -1.43
[7]
  z-score: 0.738 (inactive)
[8]
  z-score: -0.814
[9]
  z-score: -1.05
[10]
  z-score: 0.338 (inactive)
[11]
  z-score: 0.14
[12]
  z-score: -0.985 (inactive)
[13]
  z-score: 0.39 (inactive)
[14]
  composite z-score: -1.57 (inactive)
[15]
  z-score: 0.442 (inactive)
[16]
  z-score: 0.862 (inactive)
[17]
  z-score: 0.351 (inactive)
[18]
  z-score: 0.239
[19]
  composite z-score: 0.276

## COCCOC(=O)N1C(=O)[C@@]2(c3ccccc31)[C@H](C(=O)N1CCc3cc(OC)c(OC)cc3C1)[C@H]1C(=O)O[C@H](c3ccccc3)[C@H](c3ccccc3)N1[C@@H]2c1ccccc1OCCO
[1]
  z-score: 1.57
[2]
  z-score: 1.3
[3]
  z-score: -0.478
[4]
  z-score: -1.2
[5]
  z-score: -0.222
[6]
  z-score: 1.24
[7]
  z-score: 0.407 (inactive)
[8]
  z-score: -0.181
[9]
  z-score: -0.238
[10]
  z-score: 0.725 (inactive)
[11]
  z-score: 0.223
[12]
  z-score: 1.03 (inactive)
[13]
  z-score: -0.517 (inactive)
[14]
  composite z-score: -1.85 (inactive)
[15]
  z-score: -0.446 (inactive)
[16]
  z-score: 0.659 (inactive)
[17]
  z-score: 1.31 (inactive)
[18]
  z-score: 0.673
[19]
  composite z-score: -0.042

## C=CC[C@]1(C(=O)OC)N=C(c2ccc(OCCCO)cc2)O[C@H]1c1ccccc1CN=[N+]=[N-]
[1]
  z-score: -0.844
[2]
  z-score: 1.51
[3]
  z-score: -1.09
[4]
  z-score: -2.04
[5]
  z-score: -2.24
[6]
  z-score: -0.000782
[7]
  z-score: 0.21 (inactive)
[8]
  z-score: -1.01
[9]
  z-score: 0.734
[10]
  z-score: -0.179 (inactive)
[11]
  z-score: 0.84
[12]
  z-score: -4.46 (inactive)
[13]
  z-score: -0.609 (inactive)
[14]
  composite z-score: 0.632 (inactive)
[15]
  z-score: 0.0359 (inactive)
[16]
  z-score: 2.63 (inactive)
[17]
  z-score: 0.604 (inactive)
[18]
  z-score: 0.239
[19]
  composite z-score: 0.232

## CCOC(=O)C[C@H]1[C@H](OC(=O)c2cc3ccccc3oc2=O)[C@@H](NC(=O)c2ccc3ccccc3c2)c2cc(OCCCO)ccc2N1C(=O)c1ccc2ccccc2n1
[1]
  z-score: 0.418
[2]
  z-score: 1.48
[3]
  z-score: -0.0664
[4]
  z-score: 0.555
[5]
  z-score: 0.167
[6]
  z-score: 0.158
[7]
  z-score: -0.0237 (inactive)
[8]
  z-score: -0.233
[9]
  z-score: 0.197
[10]
  z-score: -0.194 (inactive)
[11]
  z-score: 0.272
[12]
  z-score: -2.13 (inactive)
[13]
  z-score: 0.0578 (inactive)
[14]
  composite z-score: -0.172 (inactive)
[15]
  z-score: -1.06 (inactive)
[16]
  z-score: 2.52 (inactive)
[17]
  z-score: 1.23 (inactive)
[18]
  z-score: -0.536
[19]
  composite z-score: -0.0454

## Cc1ccc(S[C@]2(C(=O)NCCN3CCOCC3)CC(=O)N(C3Cc4ccccc4C3)[C@@H]2c2ccc(CO)cc2I)cc1
[1]
  z-score: 1.47
[2]
  z-score: 1.33
[3]
  z-score: -0.0794
[4]
  z-score: -3.23
[5]
  z-score: -1.84
[6]
  z-score: 0.899
[7]
  z-score: -0.211 (inactive)
[8]
  z-score: -0.993
[9]
  z-score: -1.02
[10]
  z-score: 0.842 (inactive)
[11]
  z-score: 0.0862
[12]
  z-score: -5.55 (inactive)
[13]
  z-score: -1.48 (inactive)
[14]
  composite z-score: -0.24 (inactive)
[15]
  z-score: -2.62 (inactive)
[16]
  z-score: -0.0522 (inactive)
[17]
  z-score: -0.169 (inactive)
[18]
  z-score: -1.41
[19]
  composite z-score: 0.194
